Source: PubChem
Pf growth 96h: P. falciparum growth inhibition at 96 hour, primary screen for plastid delayed-death inhibitors. P. falciparum luciferase reporter growth, 96 h. AID 504834. Potency, µM (doses to about 28.7 µM), inactives show at the top dose activity change, negative = inhibition, most hits filed as inhibitors. 6.9% of 320,000 active; note: % is set by controls: 0 for no effect and ±100 for the full control effect
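Cell-based qHTS: luciferase-tagged P. falciparum in erythrocytes (2% hematocrit, 0.05% parasitemia final) incubated with compounds for 96 hours, 37 C, 5% CO2; luciferase detection reagent then added and luminescence measured.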
Pf growth 48h: inhibits P. falciparum growth in the first generation, 48 h | P. falciparum luciferase growth in erythrocytes, 48 h | Potency, µM (doses to about 28.7 µM), inactives show at the highest dose activity change, negative = inhibition, actives largely listed as inhibitors | 5.9% of 310,000 active | AID 504832; note: % is set by controls: 0 for no effect and ±100 for the full control effect
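Luciferase-expressing parasites in RBCs, 2% Hct / 0.1% parasitemia final; RPMI 1640 + 0.5% Albumax; 37 C, 5% CO2, one generation; luminescence read-out, lower signal = inhibition.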
SARS PLpro yeast: blocks SARS-CoV papain-like protease in a yeast assay. AID 485353. S. cerevisiae expressing SARS-CoV PLpro, growth rescue. 0.19% of 330,000 active. Potency, µM (highest dose often 32.9 µM), inactives show at the top dose activity, positive = growth rescue, actives largely listed as activators; calls by dose curve; note: 0% is about no effect; nearly all actives have a fitted effect of over 55% in size
Sm TGR block: S. mansoni TGR enzyme inhibition | Q962Y6 | AID 485364 | Potency, µM (series often up to 114 µM), without a hit: at the highest dose activity change, negative = inhibition, usual class: inhibitors | 3% of 360,000 active | purified TGR, DTNB reduction, TNB absorbance 405 nm; note: % is set by controls: 0 for no effect and ±100 for the full control effect; nearly all actives have a fitted effect of over 60% in size
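TGR 20 nM + NADPH 100 uM (dispensed conc.), cpd preinc 15 min RT; start with NADPH (500 uM addition) then DTNB (15 mM addition). Kinetic TNB absorbance, 405 nm filter. Four-parameter Hill fit across titration.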
Numbers without * were called inactive; ? = inconclusive; . = no result given; [ ] = remark or other dose. Most compounds without a hit are left out; they make up all but 12% or so of the library. Unless noted, calls come from the whole dose curve; as a rule, active = well fitted curve in the direction sought with a large enough effect; inconclusive = small, poorly fitted or top-dose-only effect, or another doubt; inactive = no such curve, though single readings can be large; an effect the other way counts as inactive or inconclusive. Potency is the fitted concentration of half-maximal effect.

SMILES	Pf growth 96h	Pf growth 48h	SARS PLpro yeast	Sm TGR block
CCN(CC)S(=O)(=O)c1ccc(N2CCCCC2)c(NC(=O)/C(C#N)=C/c2ccc(OC)cc2)c1	12µM*	?	7%	1%
COCCN(CCOC)c1nc(-c2ccccc2)nc2ccccc12	?	13µM*	-3%	3%
CCOC(=O)c1ccc(S(=O)(=O)Nc2cc(S(=O)(=O)N3CCOCC3)ccc2O)cc1	.	.	4%	.
O=c1cc(-c2ccccc2)nc(SCc2nc(-c3cccc(C(F)(F)F)c3)no2)[nH]1	.	.	.	-3%
COc1cc2c(cc1O)CCN(C(=O)c1ccco1)C2C (centres undefined)	-1%	.	-1%	-11%
CCOC(=O)CN1C(=O)C(Sc2n[nH]c(-c3ccc(O)cc3)n2)CCc2ccccc21 (centres undefined)	?	.	9%	-15%
Nc1nonc1-n1nnc(C(=O)N/N=C/c2cccc(Cl)c2)c1-c1ccc2c(c1)OCO2	0.033µM*	0.074µM*	0%	-13%
COc1ccc(C)cc1NC(=O)CSc1nnc(COc2ccc(C)cc2)n1Cc1ccco1	?	?	8%	9%
OC(COC(c1ccc(Cl)cc1)c1ccc(Cl)cc1)CN1CCCC1 (centres undefined)	4.7µM*	?	.	6%
Cc1ccc(/C=c2/sc3nnc(-c4ccccc4Cl)n3c2=O)o1	6%	-5%	2%	40µM*
COc1cccc(-c2nnc(SCC(N)=O)n2-c2ccc(Cl)cc2)c1	.	-2%	1%	4%
O=C(CSc1nc2c(c(=O)[nH]1)CN(Cc1ccc(F)cc1)CC2)Nc1cccc(C(F)(F)F)c1	.	.	.	-1%
CC(NC(=O)CCc1nnc(C2CCCCC2)o1)c1ccc(F)cc1 (centres undefined)	9%	40%	0%	-1%
C/C(=N/Nc1ccc(C)cc1)C1(C)N(O)C(C)(C)C(c2ccco2)=[N+]1[O-] (centres undefined)	137%	28%	3%	10µM*
CC1CCc2c(sc3nc(C(C)(C)C)nc(N4CCN(C(=O)CCl)CC4)c23)C1 (centres undefined)	6.6µM*	-56%	-8%	3%
Cc1ccc(-c2nc(SCCOc3ccccc3C)n3[nH]c(=O)cc3n2)cc1	.	.	.	31%
COc1ccc(C(N)CCc2ccco2)cc1 (centres undefined)	?	-14%	8%	-17%
NCCc1ccc(OCc2ccccc2)c(OCc2ccccc2)c1	10µM*	?	-2%	-12%
C=CCN1CC(c2nc3ccccc3n2Cc2cccc3ccccc23)CC1=O (centres undefined)	12µM*	?	-2%	10%
COc1ccc(C(=O)CSc2nnc(C3CCCCC3)n2N)c(OC)c1	9.3µM*	0%	-8%	4%
CN1CCN(NC(=O)CN(C)S(=O)(=O)c2cc(Cl)ccc2Cl)CC1	12µM*	-11%	0%	-2%
Cc1cc(NC(=O)CCc2nc3cccnc3n2-c2ccccc2)ccc1Br	.	.	.	-4%
CCC(O)C1CCN(Cc2cn(Cc3ccccc3)nc2-c2cc3ccccc3o2)CC1 (centres undefined)	0%	5.2µM*	0%	2%
CC(C)CCNC(=O)C1CCN(S(=O)(=O)c2ccc3c(c2)CC(C)N3C(=O)C2CCC2)CC1 (centres undefined)	?	15µM*	-2%	-12%
COc1ccc(-c2ccccc2)cc1NCc1ccccc1C	?	68%	-2%	-18%
SMILES	Pf growth 96h	Pf growth 48h	SARS PLpro yeast	Sm TGR block
COc1cc(OC)cc(C(=O)NC(=S)NCc2ccco2)c1	0%	9%	15%	?
C=CCOc1ccc(C2/C(=C(/O)c3ccc4c(c3)CC(C)O4)C(=O)C(=O)N2CCCN2CCOCC2)cc1 (centres undefined)	?	-26%	-5%	0%
CCOc1c(C=C(C#N)C#N)c2ccccc2n1CC	-21%	-17%	-15%	28µM*
O=C(c1ccc(F)cc1F)N1CCN(S(=O)(=O)c2ccc3c(c2)OCCO3)CC1	9.3µM*	?	-10%	-15%
CC(C(=O)Nc1ccc(F)cc1Cl)N1CCN(S(=O)(=O)c2cccs2)CC1 (centres undefined)	?	?	6%	1%
Cc1ccc(Nc2ccc(-n3ccnc3)nn2)cc1C	10µM*	?	-8%	3%
O=C(O)C(CCCCN1C(=O)c2ccccc2C1=O)N1C(=O)c2ccccc2C1=O (centres undefined)	10µM*	31%	2%	-9%
Cc1ccc(NC(=O)C(=O)NCC(c2ccc3c(c2)OCO3)N2CCOCC2)c(C)c1 (centres undefined)	.	.	.	7%
CCOC(=O)C1=C(C)N=c2s/c(=C\c3cccn3C)c(=O)n2C1c1cccc(OC)c1OC (centres undefined)	?	2.1µM*	-1%	-7%
CCN(C(=O)Cn1c(=O)n(Cc2ccc3c(c2)OCO3)c(=O)c2ccc(C(=O)NC3CCCCC3)cc21)c1cccc(C)c1	.	.	.	12%
Cc1ccc2c(CSc3nc4ccccc4c(=O)n3CCCO)cc(=O)oc2c1C	?	?	1%	3%
CC(C)C[C@H](NC(=O)[C@@H]1Cc2c([nH]c3ccccc23)C2c3ccccc3C(=O)N21)C(=O)NCC1CCCO1 (some centres undefined)	9.3µM*	?	5%	-1%
CCN(CC)c1ccc(/C=N/NC(=O)c2cccc(S(=O)(=O)Nc3ccccc3OC)c2)cc1	0%	?	-1%	-6%
CC(C)CCC(CCNCc1ccccn1)c1ccc2c(c1)OCO2 (centres undefined)	10µM*	?	0%	-14%
COc1ccc(C)cc1NC(=O)c1ccc2c(SCC(=O)O)c3c(nc2c1)CCCC3	8.3µM*	?	2%	-17%
CCOc1ccccc1C(=O)NC1CCN(Cc2nnnn2C2CCCC2)CC1	13µM*	?	4%	0%
COCCn1nnnc1C(c1cc2cc(C)cc(C)c2[nH]c1=O)N1CCN(c2ccccc2F)CC1 (centres undefined)	?	12µM*	0%	40µM*
Cc1cc(C)c(C#N)c(Oc2ccc(F)cc2)n1	-52%	?	-5%	10%
Cc1ccc(Cn2ccnc2SCC(=O)NCc2ccccc2)cc1	.	.	.	0%
COc1ccc(NC(=O)COc2ccccc2Cl)cc1S(=O)(=O)N1CCCCC1	10µM*	12µM*	2%	-1%
O=[N+]([O-])c1ccc(N(c2ccccc2)c2ccccc2)cc1	?	?	-27%	4%
CCO[C@@H]1OC(C(=O)N2CCCCCCC2)=C[C@H](C2CCCCC2)[C@H]1CCCO	?	10µM*	-1%	6%
CCCCCn1c(=O)[nH]c2cc(C(=O)Nc3ccc(F)c(F)c3)ccc2c1=O	.	.	.	4%
CC(C)CNS(=O)(=O)c1ccc(CCC(=O)Nc2ccc3c(c2)OCCO3)cc1	226%	12µM*	1%	-13%
Cc1nc(N2CCOCC2)c2c3c(sc2n1)CCC3	?	10µM*	-3%	2%
O=C(NCCc1ccc(F)cc1)C(=O)Nc1cc2c3c(c1)CC(=O)N3CCC2	?	?	-1%	-1%
CC(=O)C1=C(C)NC(SCC(=O)c2ccc(C)cc2)=C(C#N)C1c1ccco1 (centres undefined)	6.6µM*	9.3µM*	-17%	?
CP(=O)(Nc1cc(Cl)ccc1Cl)c1nc2c(s1)CCCC2 (centres undefined)	41%	-5%	-5%	8.9µM*
COc1ccc(-n2cc(-c3ccccc3)nc2SCC(=O)Nc2ccccc2)cc1Cl	.	.	.	-5%
COCCn1c(SCC(=O)NC2(C#N)CCCCC2)nc2ccccc2c1=O	10%	-21%	9%	-10%
